# The whole screen tested about 43,000 compounds, of which about 830 (1.9%) were called active. Not shown: some 30% with an inconclusive outcome. How the source made its calls: active means clear falling dose curves in both reporters; inconclusive means both reporters move, but less clearly or upward; inactive means either reporter flat; the % is the NLuc reporter signal. The list comes from a sample in which actives are over-represented; it also holds similar structures and randomly drawn compounds. Where a call stands in place of a potency, no number is given.
# Experiment: Cell-based coincidence reporter assay to measure PMP22 gene transcription in S16 Pmp22-F2sN cells - Primary screen
# Settings: S16 Pmp22-F2sN Schwann cells (luciferase reporters placed in the Pmp22 gene), FLuc/NLuc coincidence luminescence, 24 h; series mostly up to 57.5 µM
# From the text: Assay Provider: Jim Inglese Ph.D. National Center for Advancing Translational Science, National Institutes of Health, Rockville, MD CMT is a heterogeneous group of neurological disorders that affect approximately 1 in 2,500 people. In particular, the most common form of CMT, CMT1A is genetically linked to the duplication of the PMP22 gene which leads to Schwann cell overexpression, thus manifesting itself as a typical case of dose-sensitive diseases. To identify small molecule compounds that can mediate the expression of PMP22 we developed a phenotypic assay screening strategy by utilizing genome editing techniques to construct Schwann cell lines containing novel reporter technology to monitor the transcriptional or translational regulation of PMP22. For high sensitivity we use a bioluminescent reporter system embedded in the 3' UTR of the PMP22 gene (S16(c9) Pmp22-F2sN) to identify compounds that inhibit gene expression. […] We can further discriminate the effect of all transcriptionally active molecules on PMP22 translation or stability with an assay that incorporates a short NLuc peptide (HiBiT) at the C-terminus of expressed PMP22 (S16(f8) PMP22-HiBiT) allowing alpha complementation and luminescence detection of membrane-associated PMP22 protein. These assays were screened against the NCATS Sytravon Library Collection. Miniaturization of these assays to 1536-well plate format for quantitative high throughput screening (qHTS) yielded rich data sets immediately from the qHTS assay (S16(c9) Pmp22-F2sN), when compared with data from a cell viability assay (Cell TiterGlo) to identify compounds that decreased the output signals through cellular toxicity to streamline the selection process of actives for subsequent characterization using the HiBiT assay (S16(f8) PMP22-HiBiT).
# Cell-based coincidence reporter assay to measure PMP22 gene transcription in S16 Pmp22-F2sN cells PROTOCOL TABLE (format as described by Inglese J, Shamu CE and Guy RK. 2007) SEQUENCE No. (e.g., 1, 2, 3, etc.); […] (e.g., Cells, Incubation, Reagent, etc.); VALUE and DESCRIPTION. 1. Cells. Add 500-1,000 cells in 4 uL in growth media (DMEM High Glucose, No Phenol Red media + 10% heat-inactivated FBS + 1% Pen/Strep supplemented media) per well into Greiner 1536-well white/solid bottom high base, TC-treated plates. 2. Compounds. Library compounds and controls added at 23nL per well, transferred by Pin Tool. 3. Incubation. Incubate plates at 37C, 5% CO2, 95% RH for 24 h. 4. Reagent. Add 3.5uL Nano-Glo Dual-Luciferase Reporter Assay System reagent 1: Lysis and FLuc reagent per well of Greiner 1536-well plates. 5. Incubation. Incubate plates at room temperature for 10 min., protect from light. 6. Detector. FLuc luminescence measured using CCD-based camera (Viewlux). 7. Reagent. Add 3.5uL Nano-Glo Dual-Luciferase Reporter Assay System reagent 2: Stop&Glo reagent per well of Greiner 1536-well plates. 8. Incubation. Incubate plates at room temperature for 10 min., protect from light. 9. Detector. NLuc luminescence measured using CCD-based camera (Viewlux). NOTES (numbers refer to Sequence numbers above; values are from representative experiments) 6. Luminescence Read #1 (FLuc): Clear filter; Exposure = 10 sec, Gain = High, Speed = Slow, Binning = 2X 9. Luminescence Read #2 (NLuc): Clear filter; Exposure = 1 sec, Gain = High, Speed = Slow, Binning = 2X REFERENCES: 1. Inglese J, Shamu CE and Guy RK, Reporting data from high throughput screening of small molecule libraries, Nature Chemical Biology, 2007, 3(8): 438-441. doi.org/10.1038/nchembio0807-438 2. Yasgar A, Shinn P, Jadhav A, Auld DS, Michael S, Zheng W, Austin CP, Inglese J and Simeonov A, Compound Management for Quantitative High-Throughput Screening. J. Assoc. Lab. Auto., 2008, 13: 79-89. doi: 10.1016/j.jala.2007.12.004
# Potency means the concentration at half of the fitted maximal effect.
row,Compound,Potency
1,Cc1ccc(NC(=O)C2CCCN2S(=O)(=O)c2cccc3cccnc23)c(C)c1 (centres undefined),inactive
2,CCc1ccc2oc(-c3ccc(C)c(NC(=O)/C=C/c4ccco4)c3)nc2c1,inactive
3,CCOC(=O)c1sc(NC(=O)/C=C/c2ccc(C(C)C)cc2)c(C(=O)OCC)c1C,inactive
4,COc1cccc(CNS(=O)(=O)c2cc3c(cc2C)n(C)c(=O)c(=O)n3C)c1,inactive
5,CCOCCCNC(=O)c1cc2c(=O)n3ccccc3nc2s1,inactive
6,COc1ccccc1NC(=O)CN1C(=O)c2ccccc2Sc2ccc(C(=O)N3CCCC3)cc21,inactive
7,COc1cc(NC(=O)C2CCN(c3cnccn3)CC2)cc(OC)c1,inactive
8,COc1ccc(-c2nc(S(=O)(=O)c3ccccc3)c(N3CCCCC3)o2)cc1,inactive
9,Cc1ccc2oc(C(=O)Nc3ccc(S(=O)(=O)N4CCCCCC4)cc3)cc(=O)c2c1,inactive
10,CCOC(=O)c1c(C)[nH]c(CCC(=O)NCCCN2CCN(c3cc(C)ccc3C)CC2)c1C,12.1 µM (active)
11,NC(=O)CSc1nc2c(oc3ccccc32)c(=O)n1Cc1ccccc1,inactive
12,O=C(c1ccc(C(F)(F)F)cc1)N1CCC(c2nc(-c3ccc(S(=O)(=O)N4CCCC4)cc3)no2)CC1,14.2 µM (active)
13,O=C(Nc1ccc2nc(SCCOc3ccccc3)sc2c1)c1ccco1,inactive
14,O=c1cc(COc2cccc(C(F)(F)F)c2)nc2sc3c(n12)CCCC3,inactive
15,O=C(CCc1nc(CN2CCN(S(=O)(=O)c3ccc(Cl)cc3)CC2)no1)N1CCCCC1,inactive
16,O=C(NCC(c1ccco1)S(=O)(=O)c1cccs1)c1ccc(F)cc1 (centres undefined),inactive
17,Cc1ccc(C)c2sc(NC(=O)c3ccc(S(=O)(=O)N4CCCC4)cc3)nc12,inactive
18,CCOc1ccc(N(CC)C(=O)C2CCN(S(=O)(=O)c3cccc4nonc34)CC2)cc1,inactive
19,CCOC(=O)c1c(NC(=O)c2cc(-c3ccc(Cl)cc3)on2)sc2c1CCCC2,inactive
20,Cc1cc(C)cc(NC(=O)CCS(=O)(=O)c2cc3c4c(c2)CCN4C(=O)CC3)c1,inactive
21,COC(=O)c1cc2occc2n1Cc1nc(-c2ccc(C)cc2)oc1C,inactive
22,CCN(CC)C(=O)CSc1nc2ccsc2c(=O)n1Cc1ccccc1Cl,inactive

row,Compound,Potency
1,Cc1cccc(Nc2nc(C)nc(N)c2S(=O)(=O)c2ccccc2)c1,inactive
2,COc1cccc(N2CCN(S(=O)(=O)c3ccc4c(c3)CCCN4C(C)=O)CC2)c1,inactive
3,COc1ccc(-c2onc(C)c2C)cc1S(=O)(=O)NCC1CCN(Cc2cccc(F)c2)CC1,14.1 µM (active)
4,CCOC(=O)c1c(NC(=O)c2cc(CC)on2)sc(C(C)=O)c1C,inactive
5,CCOC(=O)C1CCCN(C(=O)c2ccc3c(c2)sc2nc(-c4ccc(CC)cc4)cn23)C1 (centres undefined),inactive
6,Cc1ccc(Nc2nc3ccccc3nc2-n2nc(C)cc2C)c(Cl)c1,inactive
7,CCOC(=O)c1oc2ccc(S(=O)(=O)n3nc(-c4ccccc4OC)cc3N)cc2c1C,14.4 µM (active)
8,CCCS(=O)(=O)c1ncc(Cl)c(C(=O)Nc2scc(-c3ccccc3)c2C(=O)OCC)n1,5.97 µM (active)
9,Cc1cccc(Nc2cc(C)nc(-n3nc(C)cc3C)n2)c1,9.15 µM (active)
10,CC(=O)N1CCCc2cc(S(=O)(=O)N3CCCC(C(=O)NCc4ccc(Cl)cc4)C3)ccc21 (centres undefined),inactive
11,COc1ccccc1-c1cc2nc(C)c(CCC(=O)O)c(C)n2n1,inactive
12,COc1ccccc1Nc1c2c(nc3ccc(NC(=O)/C=C/c4cc(OC)c(OC)c(OC)c4)cc13)CCCC2,6.04 µM (active)
13,CCn1c(C(=O)Nc2cc(Cl)ccc2C)cc2sc(Cl)cc21,inactive
14,COCC(C)NS(=O)(=O)c1ccc(N2CCCCS2(=O)=O)cc1 (centres undefined),inactive
15,Cc1ccccc1CNC(=O)C(=O)NCC(c1cccs1)S(=O)(=O)c1cccs1 (centres undefined),inactive
16,Cc1cccc(NC(=O)Cn2cc(S(=O)(=O)Cc3ccccc3Cl)c3ccccc32)c1,inactive
17,CCCN1C(=O)C(O)(CC(=O)c2ccc(CC)cc2)c2cc(Br)ccc21 (centres undefined),12.6 µM (active)
18,O=C(Nc1ccc(F)cc1F)c1ccc2c(=O)n3c(nc2c1)CCCCC3,inactive
19,COc1ccc(C(=O)COC(=O)CCCC(=O)Nc2cc(C(F)(F)F)ccc2Cl)cc1,inactive
20,CCc1ccc(NC(=O)CN2CCSc3ccc(S(=O)(=O)N4CCCC4)cc32)cc1,17 µM (active)
21,O=S(=O)(Nc1ccc2nc(-c3cccc(Cl)c3)oc2c1)c1ccccc1,inactive
22,CCOc1ccccc1NC(=O)Cn1nnc(C(=O)Nc2ccc(C)c(C)c2)c1N,inactive

row,Compound,Potency
1,CCC(=O)Nc1ccc(C)cc1-c1nc2ccccc2n(Cc2ccccc2)c1=O,inactive
2,CCOC(=O)c1[nH]c(C)c(CCC(=O)N2CCN(c3ccccc3)CC2)c1C,inactive
3,Cc1cc(C)cc(-n2c(SCC(=O)NCC3CCCO3)nc3c([nH]c4ccccc43)c2=O)c1 (centres undefined),inactive
4,COc1ccc(N2CCN(C(=O)c3c(C)oc4nc(C)nc(N5CCCC5)c34)CC2)cc1,inactive
5,Cc1nnc(SCC(=O)NCc2ccccc2Cl)c2nn(-c3ccccc3)c(C)c12,14.1 µM (active)
6,O=C(CSc1nccn1Cc1ccc(F)cc1)NCc1ccccc1,inactive
7,CCCCOc1ccc(Cn2c(=O)oc3ccc(C)cc32)cc1OC,inactive
8,Cc1ccc(-c2onc(C)c2C)cc1S(=O)(=O)Nc1ccccn1,inactive
9,CCCn1c2ccccc2c2cnn(CC(=O)N3CCCC(C(=O)OCC)C3)c(=O)c21 (centres undefined),inactive
10,Cc1ccc(OCCSc2nc3ccc(NC(=O)COc4ccc(C)cc4)cc3s2)cc1,8.91 µM (active)
11,COc1ccc(CNC(=O)C2=Cc3cccc(OC)c3OC2)cc1OC,inactive
12,COc1ccccc1CNC(=O)Cn1nc(C)c2nn(-c3ccc(Cl)cc3)c(C)c2c1=O,inactive
13,COc1cccc(NC(=O)N2CCN(C(=O)c3nsc4ccccc34)CC2)c1,inactive
14,COc1cccc(NC(=O)N(Cc2cn(C)c3ccccc23)C2CCCCCC2)c1,10.6 µM (active)
15,Cc1ccccc1CNC(=O)Cn1c(C)c2cnn(-c3ccccc3)c(=O)c2c1C,inactive
16,CCc1ccc(S(=O)(=O)n2ccnc2)cc1,inactive
17,CCC(C)c1ccc2oc(-c3ccc(NC(=O)c4cc5ccccc5o4)cc3)nc2c1 (centres undefined),inactive
18,Cc1ccccc1C(=O)Nc1sc2c(c1C(=O)N1CCC(C)CC1)CCCC2,inactive
19,COc1cccc(NC(=O)C(=O)NCC(c2ccc3c(c2)OCO3)N2CCN(C)CC2)c1 (centres undefined),inactive
20,Cc1ccc(C)c(N2CCN(Cc3nnc(-c4ccccc4)o3)CC2)c1,inactive

# Reference: PubChem BioAssay AID1508649 (National Center for Advancing Translational Sciences (NCATS), 2021)
